# Shown are actives, neighbours in structure and some others; about 12% of the full set was active somewhere.
# Sfp inh: inhibitors of Bacillus subtilis Sfp phosphopantetheinyl transferase | Biochemical Sfp PPTase activity, qHTS | Potency, µM, usual class: inhibitors | hit rate 3.5% among 310,000 | AID 1490;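 also: the enzyme is Sfp with the accession as filed and its product quenches rhodamine fluorescence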
#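 Compounds were incubated with enzyme (final 15 nM) for 15 min at room temperature before substrate addition started the reaction. Fluorescence at 525 nm excitation, 598 nm emission was recorded immediately and after 30 minutes.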
# JMJD2A Tudor: inhibitors of human JMJD2A Tudor domain. AlphaScreen JMJD2A-Tudor / H3K4me3 peptide binding. Potency, µM (titrated, usually from 114 µM), actives largely listed as inhibitors. hit rate 4.4% among 390,000; also: nearly all actives have a fitted effect of over 50% in size
# BAZ2B inh: blocks human BAZ2B. Q9UIF8. AlphaScreen BAZ2B-H3K14Ac peptide displacement. Potency, µM (series often up to 114 µM), usual class: inhibitors. hit rate 4.4% among 360,000. AID 504333; also: nearly all actives have a fitted effect of over 60% in size
#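 BAZ2B (50 nM) with biotin-H3(5-23)K14Ac peptide (50 nM) in PBS pH 7.4, 0.01% Tween-20, preformed 30 min, then compound 30 min at room temperature; top concentration 110uM. AlphaScreen streptavidin donor/nickel chelate acceptor beads (10 ug/mL final), 20 min dark, signal read.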
# TDP1 block: blocks human tyrosyl-DNA phosphodiesterase 1 | Q9NUW8 | recombinant TDP1, AlphaScreen DNA substrate cleavage | Potency, µM (titrated, usually from 130 µM), actives largely listed as inhibitors | hit rate 0.28% among 350,000 | AID 485290; also: nearly all actives have a fitted effect of over 40% in size
# Target sequence (Q9NUW8 whole entry, looked up): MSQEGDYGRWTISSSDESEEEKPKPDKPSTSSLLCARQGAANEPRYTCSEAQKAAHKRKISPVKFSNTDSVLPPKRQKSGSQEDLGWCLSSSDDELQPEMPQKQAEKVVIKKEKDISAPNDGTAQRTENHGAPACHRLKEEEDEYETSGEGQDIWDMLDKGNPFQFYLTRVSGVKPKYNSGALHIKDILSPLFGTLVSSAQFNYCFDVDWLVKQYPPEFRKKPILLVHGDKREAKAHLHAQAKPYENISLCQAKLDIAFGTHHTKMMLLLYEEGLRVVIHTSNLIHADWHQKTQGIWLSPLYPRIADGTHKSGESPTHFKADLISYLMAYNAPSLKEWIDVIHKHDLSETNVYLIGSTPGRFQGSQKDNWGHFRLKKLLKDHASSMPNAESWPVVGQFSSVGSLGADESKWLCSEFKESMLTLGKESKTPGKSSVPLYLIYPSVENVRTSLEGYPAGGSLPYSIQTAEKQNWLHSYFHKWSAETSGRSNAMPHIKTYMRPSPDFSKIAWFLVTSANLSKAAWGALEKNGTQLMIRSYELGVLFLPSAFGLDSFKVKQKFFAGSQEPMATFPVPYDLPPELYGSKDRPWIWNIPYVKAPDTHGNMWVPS
#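 Steps: enzyme plus compound, 15 min RT; add biotin/phosphotyrosine-FITC oligonucleotide (15 nM final), react 5 min; add donor/acceptor beads (10 ug/ml final), 10 min; read AlphaScreen. Tdp1 at 1 nM final.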
# G9a block: inhibitors of human histone lysine methyltransferase G9a | G9a H3K9 monomethylation, AlphaScreen, 2 h | AID 504332 | Q96KQ7 | Potency, µM (titrated, usually from 102 µM), most hits filed as inhibitors | hit rate 8.8% among 350,000; also: nearly all actives have a fitted effect of over 75% in size
#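 G9a (20 nM) preincubated 15 min RT with compounds, then 500 nM biotinylated H3K9 peptide and 20 uM SAM added; 2 h RT reaction. Monomethyl-H3K9 product detected by AlphaScreen with anti-H3K9me1 antibody, streptavidin donor and anti-rabbit IgG acceptor beads.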
# HP1b chromo inh: blocks HP1-beta chromodomain binding to methylated histone tails; P83916; AlphaScreen HP1-beta / biotin-H3K9me3 peptide binding; Potency, µM (doses to about 114 µM), most hits filed as inhibitors; hit rate 0.56% among 390,000; also: nearly all actives have a fitted effect of over 70% in size
#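 AlphaScreen: HP1-beta (50 nM) preformed 30 min with biotin-H3(1-18)K9me3 peptide (50 nM) in PBS pH 7.4, 0.01% Tween-20. Compound added for 30 min at RT, then streptavidin donor/nickel chelate acceptor beads (10 ug/mL) for 30 min.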
# A number is an active result; n = inactive; u = inconclusive; x = not tested or not shown; ! = not confirmed by another sample; [ ] = another dose, or the depositor's remark. Calls follow the shape of the dose curve; as a rule, active = well fitted curve in the direction sought with a large enough effect; inconclusive = small, poorly fitted or top-dose-only effect, or another doubt; inactive = no such curve, though single readings can be large; an effect the other way counts as inactive or inconclusive.
SMILES,Sfp inh,JMJD2A Tudor,BAZ2B inh,TDP1 block,G9a block,HP1b chromo inh
C=CCNc1nc(C2(C)CC3(CC(C)(C)OC3=O)C(=O)O2)cs1 (stereo not given),n,n,n,n,39.8µM,n
CSc1ccccc1NC(=O)c1noc(C)c1[N+](=O)[O-],44.7µM,n,n,n,35.5µM,n
O=S(=O)(c1ccsc1)N1CCN(c2nc(-c3cccs3)nc3ccccc23)CC1,x,n,x,n,x,x
COC(=O)c1ccc(NC(=O)CN2C(=O)c3cccc4cccc2c34)cc1,x,n,n,n,n,n
CCOC(=O)CCC(=O)Nc1nnc2n1CCS2,x,39.8µM,u,n,12.6µM,n
Cc1ccc2c(c1)Oc1ccc([N+](=O)[O-])cc1C(=O)N2,n,n,n,n,n,n
Cc1ccnc(SCC(=O)N2CCN(C(c3ccccc3)c3ccccc3)CC2)n1,n,n,n,n,45µM,n
Cc1ccc(/C=C/c2onc(C)c2S(=O)(=O)N2CCC(C(=O)Nc3ccc(OC(F)(F)F)cc3)CC2)cc1,x,n,n,n,n,n
O=C(CN1CCNCC1)NC1CCCCC1,n,x,x,n,n[12.7 µM],x
Fc1ccc(Nc2nc(NCc3ccco3)c3ccccc3n2)cc1,13µM,50µM,u,x,x,n
Cc1cc(-c2csc(N)n2)c(C)n1CCc1ccccc1,44.7µM,44.7µM,44.7µM,n,u,n
COC(=O)c1ccccc1NC(=S)NC(NC(=O)COc1ccccc1)C(Cl)(Cl)Cl (stereo not given),n,n,n,n,2.2µM,n
CCOc1ccc(-c2nc(CSCC(=O)NCCc3ccccc3)c(C)o2)cc1,x,n,n,n,n,n
COc1cc(C(=O)Nc2ccccc2NC(=O)c2cc(OC)c(OC)c(OC)c2)cc(OC)c1OC,n,n,n,x,n,n
CCc1c(C)sc(NC(=O)OC)c1C(=O)N1CCCCC1,50µM,n,n,n,u,n
CCS(=O)(=O)C1=NSC2=NC(=O)/C(=C\c3ccc(OS(=O)(=O)c4ccccc4)c(OC)c3)C(=N)N21,n,56µM,50µM,n,40µM,n
CCOc1ccc2nc(SC3CC(=O)N(c4ccc(OC)cc4OC)C3=O)sc2c1 (stereo not given),n,n,n,n,32µM,n
CC(=O)OCC1=C(C(=O)O)N2C(=O)C(NC(=O)CC(C)c3ccccc3)C2SC1 (stereo not given),x,n,u,n,u,n
N#CCC(=O)c1sccc1-n1cccc1,n,n,79µM,n,13µM,n
C/C(=N\NS(=O)(=O)c1c(C)cc(C)cc1C)c1ccncc1,n,n,n,n,8.9µM,n
Cc1ccc(-n2c(=O)c3oc4ccccc4c3n(Cc3cccc(F)c3)c2=O)cc1C,x,n,u,n,n,n
CC1Cc2c([nH]c3ccccc23)C2c3ccccc3CN12 (stereo not given),n,u,n,x,25.1µM,n
O=C(CNc1ccccc1)NNC1=NCCC1,u,n,u,n,10µM,n
CC(=O)N1CCC2(CC1)CCN(c1ncccn1)CC2,n,x,x,x,n[12.7 µM],x
Cc1ccccc1-c1cc(C(=O)NCc2ccc(OC(F)(F)F)cc2)n(CC2CC(c3cccnc3)=NO2)n1 (stereo not given),x,u,x,n,x,n
SMILES,Sfp inh,JMJD2A Tudor,BAZ2B inh,TDP1 block,G9a block,HP1b chromo inh
O=C(CCN1CCOCC1)c1ccc(Cl)cc1,n,u,n,n,11.2µM,n
Cc1cc(C)cc(-n2c(C)cc(/C=N/NC(=O)c3ccncc3)c2C)c1,n,u,n,n,n,n
N#Cc1nc(COc2ccc(Cl)cc2Cl)oc1N1CCN(c2ccccc2)CC1,n,n,u,n,n[2.33 µM],n
Cc1ccc(-c2n[nH]c(=S)n2/N=C/c2sccc2C)cc1,n,n,n,n,0.63µM,n
COc1cc([N+](=O)[O-])cc(/C=N/NC(=O)C(O)(c2ccccc2)c2ccccc2)c1O,n,n,u,x,n,n
C=CCN1C(=O)/C(=C\c2ccco2)C(C(=O)OC)=C1C,20µM,u,44.7µM,n,u,n
Cc1cccc(CN(C)CCc2ccccn2)c1,n,3.16µM,u,n,u,u
CCn1c(SCc2ccccc2)nnc1C1CCN(S(=O)(=O)c2ccc(OC)cc2)CC1,n,n,n,n,x,n
O=C(Oc1ccc(N(C(=O)c2ccncc2)S(=O)(=O)c2ccc(F)cc2)cc1)c1ccncc1,n,n,n,n,44.7µM,n
CC(=O)N1CCc2cc(S(=O)(=O)Nc3ccc(C)c(C)c3)ccc21,x,n,x,n,x,x
COc1ccc(N2CSC3=C(C#N)C(c4cc(OC)c(OC)cc4OC)CC(=O)N3C2)c(OC)c1 (stereo not given),3.5µM,20µM,45µM,n,3.5µM,20µM
Cn1c(CN2CCOCC2)c(C#N)c2ccccc21,n,n,n,n,32µM,n
CSCC[C@H](NC(=O)N1CCn2c1nc1ccccc12)C(=O)NCc1ccccc1,n,u,u,n,45µM,n
COc1cccc(OC)c1Cn1nnc2c(=O)[nH]c(C3CCN(C(=O)c4ccccc4)CC3)nc21,x,n,n,n,n,n
O=[N+]([O-])c1ccc(/C=N/n2c(COc3ccccc3)n[nH]c2=S)cc1,n,79µM,u,n,u,n
O=C1/C(=C/c2cccs2)SC(=S)N1CCC(=O)N1CCCCC1CCO (stereo not given),n,u,22µM,n,50µM,n
Cc1cc(C)cc(NC(=O)CSc2cc(C(=O)c3nccn3C)c3ccccc3n2)c1,n,n,n,n,n,n
CCOC(=O)c1noc2ncn(CC(=O)Nc3cccc(Cl)c3)c(=O)c12,x,n,n,n,n,n
COc1ccccc1CNc1nc2nc(C)c(Cl)c(C)n2n1,x,n,n,n,n,n
CC1(C)CC(=O)C(N=Nc2ccc3ncsc3c2)=C(O)C1,n,n,u,n,u,n
COc1cccc(C(=O)/C=C2\Sc3ccccc3N2C)c1,n,n,n,n,n,n
Cc1c(Cl)cnc(NC(=O)COC(=O)c2nn(C)c(=O)c3ccccc23)c1Cl,n,n,u,n,44.7µM,n
Cc1nn(-c2ccccc2)c2[nH]c(=O)c(CNc3ccc4c(c3)OCCO4)cc12,n,u,35µM,n,11µM,n
CC(=O)c1sc(N/N=C\c2ccccc2O)nc1C,n,n,n,n,n[12.7 µM],n
O=C1NC(c2ccccc2)=N/C1=C/c1ccco1,u,n,n,n,22.4µM,n
SMILES,Sfp inh,JMJD2A Tudor,BAZ2B inh,TDP1 block,G9a block,HP1b chromo inh
Cc1nn(-c2ccccc2)c(OC(=O)C(C)C)c1Sc1ccc(Cl)cc1,x,n,n,n,4.5µM,n
O=C(Cc1cccc2ccccc12)Nc1nnc(-c2cccc([N+](=O)[O-])c2)s1,u,n,n,n,u,n
COC(=O)C/C=C\[C@@H](C)[C@@H](/C=N\O[C@@H]1O[C@H](COC(C)=O)[C@@H](OC(C)=O)[C@H](OC(C)=O)[C@H]1OC(C)=O)NS(=O)(=O)c1ccc(C)cc1,n,x,x,n[21 µM],x,x
NCCC[C@@H](N)C(=O)O,u,x,x,n,x,x
Cc1ccc(-c2nn3c(C)nnc3c3ccccc23)cc1S(=O)(=O)NCC(C)O (stereo not given),x,n,n,n,n,n
CCOC(=O)CNC(=O)CSc1nc(-c2cccc(C)c2)ns1,n,n,n,n,11.2µM,n

# Compound activity (PubChem BioAssay)
